Laboratory results: PubChem BioAssay (NCI)
Values joined by “and” are separate entries in the source; they are usually repeats but may differ in a detail not shown here. Identical values can stand only once. Compounds without any hit were thinned out: in the full panel of roughly 83,000, 20% have a hit.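 Single-dose data. Exposure time 48 hours. Values below 10 considered active.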 Values without a mark were called inactive. Active and inactive are the calls of the source.

Test system: HL-60(TB) leukemia
Assay: NCI-60 one-dose screen, 48 h (100 = growth as untreated, 0 = no growth, -100 = all killed)
Conditions: 10 µM unless noted

SMILES | growth
NS(=O)(=O)c1ccc(-n2ncc(NC(=O)Nc3ccc(S(=O)(=O)Nc4nccs4)cc3)c2-c2ccccc2)cc1 | 92.5%
CCN(CC)CCCC(C)N=c1cc(Nc2cc(=NC(C)CCCN(CC)CC)c3cc(OC)ccc3o2)oc2ccc(OC)cc12 (configuration not stated) | -65.3% (active)
O=C(CCCCC1CCSS1)Nc1ncnc2n[nH]c(-c3ccc(Oc4ccccc4)cc3)c12 (configuration not stated) | 78.8%
C=CC[N+]1(CC)CCN=C1CCCCCCCCCCCCCCCCC (configuration not stated) | -59.5% (active)
Cc1nc2c(=O)[nH]c(SCC(=O)Nc3cccc(F)c3)nc2[nH]c1=O | 105%
COC1/C=C/OC2(C)Oc3c(C)c(O)c4c(O)c(c(/C=N/Nc5ccc([N+](=O)[O-])cc5[N+](=O)[O-])c(O)c4c3C2=O)NC(=O)C(C)=C/C=C/C(C)C(O)C(C)C(O)C(C)C(OC(C)=O)C1C (configuration not stated) | -1.29% (active)
Cc1ccc(NC(=O)Cn2cc(CN3CCN(c4ccnc5cc(Cl)ccc45)CC3)nn2)cc1 | 87%
N=C(N)c1ccc(-c2ccc(-c3ccc(Cl)cc3)s2)nc1 | -39.1% (active)
CC(=O)Cc1nsc(NC(=O)c2cc(-c3cc(Cl)cc(Cl)c3)oc2C)n1 | 96.5%
CC(=O)N1N=C(c2ccc(Nc3nc(Nc4ccccc4)nc(Nc4ccccc4)n3)cc2)CC1c1cccc([N+](=O)[O-])c1 (configuration not stated) | 94.8%
C#CCN(C)Cc1ccccc1 | 101% and 96.4%
CN(C)CCOc1ccc(-c2nc3ccc(-c4nc5ccc(N6CCN(C)CC6)cc5[nH]4)cc3[nH]2)cc1 | 72.1%
COc1cccc(Cn2c(-c3nonc3NC(C)=O)nc3ccccc32)c1 | -2.59% (active)
NC(=S)c1csc(CCNC(=O)c2ccccc2)n1 | 89%
Cc1cc(=O)n(Nc2ccccc2)c(O)c1C#N | 90.3%
O=[N+]([O-])c1cccc(-c2nc3cc4nc5ccccc5[nH]c4cc3n2)c1 | 91.5%
Cc1cc2c(F)c(Oc3ncnc(Nc4ccc(N5C[C@@H](C)N[C@@H](C)C5)cc4)c3C#N)cc(F)c2[nH]1 | -54.6% (active)
Cn1c(-c2c(N)n(CCCN3CCOCC3)c3nc(C#N)c(C#N)nc23)nc2ccccc21 | -82.3% (active)
CCOC(CN1CCN(CC(C)C(=O)c2ccccc2)CC1)c1ccccc1 (configuration not stated) | 110%

SMILES | growth
O=C(/C=C/c1ccc(Cl)cc1)c1cccc(Nc2nc(Nc3ccccc3)nc(Nc3ccccc3)n2)c1 | 95.9%
CCCC(O)Cn1ncc(C(=O)OCC)c1NC(=O)NCc1ccccc1F (configuration not stated) | 81.6%
O=C1/C(=C/c2ccc3cccc(Cl)c3n2)SC(=S)N1CCc1ccc(O)cc1 | 32.4%
CCCCCCCCCCCCCCCCN(CC)CC | -61.2% (active)
COC(=O)[C@]12CCC(C)(C)C[C@H]1C1=CC[C@@H]3[C@@]4(C)C/C(=C/c5cccnc5)C(=O)C(C)(C)[C@@H]4CC[C@@]3(C)[C@]1(C)CC2 | -13.5% [100 µM] (active)
N#Cc1c(NC(=O)c2ccco2)[n+]([O-])c2ccccc2[n+]1[O-] | 81.4%
OCc1ncc(-c2ccccc2)s1 | 91.1%
N#CC1=C(N)Oc2cc(N)ccc2C1c1ccc(F)cc1 (configuration not stated) | 88.9%
CCN1C[C@@H](C)n2c(c(O)c3c(=O)n(Cc4ccc(F)c(Cl)c4)nc(C(=O)NC)c32)C1=O | 36.7%
C#Cc1c2c(c(OC)c3c1OCO3)[C@H]([C@H]1OC(=O)c3c1ccc(OC)c3OC)N(C)CC2 | 72.5%
O=C(Nc1ccc(I)cc1F)c1cc(Cl)ccc1O | -44.3% (active)
CCc1cccc(CC)c1NC(=O)c1sc2nc3c(cc2c1N)CCCC3 | 41%
COC(=O)/C(=C\c1c(-c2ccccc2)[nH]c2ccccc12)S(C)(=O)=O | 1.54% (active)
COc1ccc(S(=O)(=O)N2CCCCCC2)cc1NC(=O)c1[nH]c(C)c2c1CCCCC2=O | 7.56% (active)
N#CC1C=CN(CC(N)=O)c2ccc3cccnc3c21 (configuration not stated) | 92.7%
CCOc1cc(Br)c(C(C)NC(=O)c2cccc(OC)c2)cc1OCC (configuration not stated) | 45.7%
CCCCCC(=O)N1c2ccccc2NC2=C(C(=O)CC(c3ccc(OC)c(OC)c3)C2)C1c1ccc(C(F)(F)F)cc1 (configuration not stated) | 45.4%
CCCc1c(C)nc2scc(-c3ccc(Cl)cc3)n2c1=O | 98%
